One experiment concerns the target MTX3. Put plainly: pooled miR-30 sensor sort-seq; sequence = guide strand. The conditions noted are these: shRNA.
For TTTAGGAAACCGTACTTTGTAA, the sensor-assay potency score (higher = more potent) is -0.773.
For TATCACATTGACTTTCAAGGGT, the sensor-assay potency score (higher = more potent) was found to be 0.582.
On the same count and under the same terms, as for ATAATCAGCATTATATTTCTGT, the figure is 0.674; as for TTTTGGTTTAGAGTCTTCCTTA, 0.00174.
For TAATTGTCACTCTCAACCCAGA, the sensor-assay potency score (higher = more potent) was -0.703.
TTATCTATCACATTGACTTTCA registered a sensor-assay potency score (higher = more potent) of -0.0166.
The sequence TAGAAGATTTAGGCACTCCTTG gave a sensor-assay potency score (higher = more potent) of -0.542.
For TTGGCGAAGATTGTCATCCATC, the sensor-assay potency score (higher = more potent) is -1.1.
In the case of TAAAGTAATTGTCACTCTCAAC, the sensor-assay potency score (higher = more potent) is -1.48.
Still for that read-out and setting: as for TTGCTGAGAGTTCATAATCAGC, the figure is -1.72.
For the sequence TTTGCCTTCACACACTTGGTGT, the sensor-assay potency score (higher = more potent) is -0.519.

For a further experiment, the target named is MUC16. The experiment is described as above. Particulars: shRNA.
Sequence TAGTTGTCGTTGAAACAGCTGA came in with a sensor-assay potency score (higher = more potent) of -0.38.
For the sequence TTGACATAGAGACTGTTCCTGT, the sensor-assay potency score (higher = more potent) is -0.0675.
The same measure, in the same setting: next, TTGACATAGAGACTGTTCCGGT: -0.323.
Sequence TTGACATAGAAACTATTGCTTG came in with a sensor-assay potency score (higher = more potent) of -0.839.
The same measure, in the same setting: as for TTTGTCTCTGTTGTTGAGCTGG, the figure is 0.192; as for TTGGACTTTCTGAACTAGCGTG, -0.377.
On the same count and under the same terms, as for TTCAGTAGTAGCACTAGTGGGC, the figure is 0.151; as for TTGTCTGTGATGTTGAACTTGA, -0.129.
Same read-out and setting: next, TTGACATAGAGACTGTCCCTGT: -0.193; TTGACATAGAGACTGTGCCTGT: -0.153.
For the sequence TTGTCTTTGAAACCAGTTCTGG, the sensor-assay potency score (higher = more potent) is -0.722.

Another experiment addresses MUC20. The description is as above. Particulars: shRNA.
TAACTTGGTGTCTCAACAGAGA returned a sensor-assay potency score (higher = more potent) of -0.859.
TTGGTGTCTCAACAGAGAGGGC displayed a sensor-assay potency score (higher = more potent) of -0.842.
The sequence TTCATCGTGGTCTTCGCTGAGG showed a sensor-assay potency score (higher = more potent) of -0.448.
Take TTGTGAGTGTCTTTGCCTCTTC: the sensor-assay potency score (higher = more potent) was -0.403.
In turn, TGAAACACAGAACATGTGCCAA returned a sensor-assay potency score (higher = more potent) of -0.681.
The same measure, in the same setting: as for TACTGAAACACAGAACATGTGC, the figure is 0.46; as for TTAATAACCTCGATGTTTGTGA, -0.0395; as for TTCGCTGAGGTTGTGATCTTGG, 0.418.
The sequence TTTACTGAAACACAGAACATGT yielded a sensor-assay potency score (higher = more potent) of -0.607.
Same read-out and setting: as for TTCACCTGCACTCACGTCTGTG, the figure is -1; as for TCTGTGGTCGGCCTCGTCCGGG, -1.58.

A further experiment has as its target MUC4. The experiment is described as above. The conditions noted are these: shRNA.
As to TTGAAGGTGTAACTGACACCAT, the sensor-assay potency score (higher = more potent) was 0.0208.
Same read-out and setting: next, TTCAGGAAATAGGAGAACCTGG: -1.36.
For the sequence TTGAAGAATCCTGACAGCCTTC, the sensor-assay potency score (higher = more potent) is -0.37.
Turning to TTCAGGAAGTCAATGACCGGGC, the sensor-assay potency score (higher = more potent) was -0.298.
Sequence TTCACCATAGAACGTCTCGTAT returned a sensor-assay potency score (higher = more potent) of -0.617.
Take TTGTCTGTGAAGTAGAGGGAAT: the sensor-assay potency score (higher = more potent) is -1.17.
Consider TTTGTCATCTTTCTAATCCAAG, for which the sensor-assay potency score (higher = more potent) is -1.23.

Source of the values: the OligoGym collection.
Note: reference of the scale not given here.
